Bioassay records: PubChem BioAssay, The Scripps Research Institute Molecular Screening Center
PPARg SRC-2 ag = promotes SRC-2 coactivator recruitment by human PPARgamma; P37231; PPARgamma LBD-SRC-2 recruitment, biochemical; actives 0.34% (n = 200,000); activation, % at 8 µM; in the data active means activation above about 22%
Target sequence (P37231 whole entry, looked up, the tested form may be a part): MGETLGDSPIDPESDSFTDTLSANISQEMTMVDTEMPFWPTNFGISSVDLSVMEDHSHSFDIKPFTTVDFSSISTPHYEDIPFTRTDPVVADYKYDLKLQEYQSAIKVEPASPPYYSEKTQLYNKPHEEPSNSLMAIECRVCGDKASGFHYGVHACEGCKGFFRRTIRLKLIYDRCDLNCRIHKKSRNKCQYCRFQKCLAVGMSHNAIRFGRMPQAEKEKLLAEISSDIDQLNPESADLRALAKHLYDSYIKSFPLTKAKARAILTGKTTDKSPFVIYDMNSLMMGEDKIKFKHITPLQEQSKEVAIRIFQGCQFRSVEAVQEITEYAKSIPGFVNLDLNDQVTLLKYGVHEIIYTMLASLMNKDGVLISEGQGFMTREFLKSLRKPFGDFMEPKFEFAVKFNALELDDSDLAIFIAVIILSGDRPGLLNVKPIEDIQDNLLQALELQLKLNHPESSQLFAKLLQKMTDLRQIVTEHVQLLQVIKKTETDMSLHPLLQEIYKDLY
PPARg SRC1 recr = agonists of human PPARgamma SRC-1 coactivator recruitment; PPARgamma-SRC-1 coactivator recruitment biochemical assay; activation, % at 8 µM; actives 0.41% (n = 200,000); AID 631; in the data active means activation above about 19%
SRC1 TRFRET art = counter-screen for PPARgamma SRC-1 recruitment agonists: TR-FRET artefact. TR-FRET detection artefact counter-screen, emission ratio; active compounds read high. TR-FRET ratio at 8 µM. actives 0.34% (n = 99,000); in the data active means TR-FRET ratio above about 2300
PPARg SRC-3 ag = agonists of human PPARgamma SRC-3 coactivator recruitment | P37231 | biochemical PPARgamma/SRC-3 coactivator recruitment assay | activation, % at 8 µM | actives 0.26% (n = 200,000) | AID 731; in the data active means activation above about 23%
SRC2 TRFRET art = flags TR-FRET format artefacts in PPARgamma SRC-2 recruitment agonist screen. TR-FRET artefact counter-screen; active compounds read high. TR-FRET ratio at 8 µM. actives 0.4% (n = 200,000). AID 1049
SRC3 TRFRET art = TR-FRET artefact, counter-screen to PPARgamma/SRC-3 agonist assay. TR-FRET ratio at 8 µM. PPARgamma/SRC-3 format; active compounds read high. AID 1048. actives 0.39% (n = 99,000)
Hits are given with their value. Shown are actives, neighbours in structure and some others; about 0.84% of the full set was active somewhere. Unless noted, no stated cut-off is given here; in the data, active means TR-FRET ratio above about 2000; inactive means the rest.

Screening Cc1cccc(C)c1NC(=S)Nc1c(C)n(C)n(-c2ccccc2)c1=O returned PPARg SRC-2 ag inactive, PPARg SRC1 recr 26.2, SRC1 TRFRET art inactive, PPARg SRC-3 ag inactive, SRC2 TRFRET art inactive and SRC3 TRFRET art inactive.
Screening CCOC(=O)c1c(NC(=O)CSc2nc(C)cc(C)c2C#N)sc(C(C)=O)c1C returned PPARg SRC-2 ag 62, PPARg SRC1 recr inactive, PPARg SRC-3 ag inactive and SRC2 TRFRET art 3647.
O=C(CSc1ccc2ccccc2c1Br)Nc1cccc(S(=O)(=O)NC2=NCCCCC2)c1 was read as PPARg SRC-2 ag inactive, PPARg SRC1 recr inactive, SRC1 TRFRET art inactive, PPARg SRC-3 ag inactive, SRC2 TRFRET art inactive and SRC3 TRFRET art 2200.
Cn1c(=O)cc(OCCCC(=O)N2CCCCC2)c2ccccc21 was read as PPARg SRC-2 ag inactive, PPARg SRC1 recr inactive, PPARg SRC-3 ag inactive and SRC2 TRFRET art inactive.
Cc1nc(SCC(=O)OCc2ccccc2)c(C#N)c(-c2ccccc2)c1C(=O)Nc1ccccc1 was read as PPARg SRC-2 ag inactive, PPARg SRC1 recr inactive, PPARg SRC-3 ag inactive and SRC2 TRFRET art 2287.
N#Cc1ccc(-c2ccccc2)nc1SCC(=O)c1cc2ccccc2oc1=O was read as PPARg SRC-2 ag inactive, PPARg SRC1 recr 64.3, PPARg SRC-3 ag inactive and SRC2 TRFRET art inactive.
For CN(C)C(=O)COC(=O)c1ccccc1Sc1ccccc1C#N the results were PPARg SRC-2 ag inactive, PPARg SRC1 recr inactive, SRC1 TRFRET art inactive, PPARg SRC-3 ag inactive, SRC2 TRFRET art inactive and SRC3 TRFRET art inactive.
Screening CC(C)Cc1nc(Cl)c(C#N)c2c1CCCC2 returned PPARg SRC-2 ag inactive, PPARg SRC1 recr inactive, SRC1 TRFRET art inactive, PPARg SRC-3 ag inactive, SRC2 TRFRET art inactive and SRC3 TRFRET art 2298.
Cc1ccc(NC(=O)c2sc3ccccc3c2Cl)nc1 was read as PPARg SRC-2 ag inactive, PPARg SRC1 recr 36.1, PPARg SRC-3 ag inactive and SRC2 TRFRET art inactive.
CC(C)CCSc1nc(N)c(C#N)cc1C#N was read as PPARg SRC-2 ag inactive, PPARg SRC1 recr inactive, PPARg SRC-3 ag inactive and SRC2 TRFRET art 2957.
`Cn1cnnc1SCc1ccc(C(=O)N=Nc2c(O)n(C)c3ccccc23)cc1` gave PPARg SRC-2 ag 23, PPARg SRC1 recr inactive, SRC1 TRFRET art inactive, PPARg SRC-3 ag inactive, SRC2 TRFRET art inactive and SRC3 TRFRET art inactive.
For COc1cnn(-c2ccccc2)c(=O)c1SCc1ccc(Cl)c(Cl)c1 the results were PPARg SRC-2 ag inactive, PPARg SRC1 recr inactive, PPARg SRC-3 ag inactive and SRC2 TRFRET art inactive.
`C=CCn1c(SCc2ccc(C(=O)OC)cc2)nnc1-c1sc(N)nc1C` gave PPARg SRC-2 ag inactive, PPARg SRC1 recr inactive, SRC1 TRFRET art inactive, PPARg SRC-3 ag inactive, SRC2 TRFRET art 1972 and SRC3 TRFRET art inactive.
Screening Cc1cc(C(=O)CSc2nnc(-c3cccs3)o2)c(C)n1-c1ccccc1 returned PPARg SRC-2 ag inactive, PPARg SRC1 recr inactive, SRC1 TRFRET art inactive, PPARg SRC-3 ag inactive, SRC2 TRFRET art inactive and SRC3 TRFRET art inactive.
NC(=O)CSc1nnnn1-c1ccccc1Cl was read as PPARg SRC-2 ag inactive, PPARg SRC1 recr inactive, SRC1 TRFRET art inactive, PPARg SRC-3 ag inactive, SRC2 TRFRET art inactive and SRC3 TRFRET art inactive.
Screening Cc1cc(Cl)ccc1Oc1ncnc2oc(-c3ccccc3)cc12 returned PPARg SRC-2 ag inactive, PPARg SRC1 recr inactive, PPARg SRC-3 ag 62 and SRC2 TRFRET art inactive.
`CSC1=NCCN1CCOc1ccccc1` gave PPARg SRC-2 ag inactive, PPARg SRC1 recr inactive, SRC1 TRFRET art inactive, PPARg SRC-3 ag inactive, SRC2 TRFRET art inactive and SRC3 TRFRET art inactive.
`Cc1c(-c2ccccc2)oc2c(C(=O)OCC(=O)Nc3ccc(F)cc3)cccc2c1=O` gave PPARg SRC-2 ag inactive, PPARg SRC1 recr inactive, SRC1 TRFRET art inactive, PPARg SRC-3 ag inactive, SRC2 TRFRET art inactive and SRC3 TRFRET art inactive.
For O=C(c1cc(-c2cccs2)nc2ccccc12)N1CCN(S(=O)(=O)c2cccc(F)c2)CC1 the results were PPARg SRC-2 ag inactive, PPARg SRC1 recr inactive, PPARg SRC-3 ag inactive and SRC2 TRFRET art 2309.
`CCOC(=O)C1=C(C)NC(C)=C(C(=O)OCC)C1C(=O)OCC(=O)N1CCc2ccccc2C1` gave PPARg SRC-2 ag inactive, PPARg SRC1 recr inactive, PPARg SRC-3 ag inactive and SRC2 TRFRET art inactive.
NC1=CC(=O)c2cccc3cccc1c23 was read as PPARg SRC-2 ag inactive, PPARg SRC1 recr inactive, PPARg SRC-3 ag 26 and SRC2 TRFRET art inactive.
Screening O=C(COC(=O)C12CC3CC(CC(C3)C1)C2)Nc1nc2c(F)c(F)c(F)cc2s1 returned PPARg SRC-2 ag inactive, PPARg SRC1 recr inactive, SRC1 TRFRET art inactive, PPARg SRC-3 ag inactive, SRC2 TRFRET art inactive and SRC3 TRFRET art inactive.
CCN1C(=O)/C(=C/C=C2/SCCN2C)SC1=S was read as PPARg SRC-2 ag inactive, PPARg SRC1 recr inactive, PPARg SRC-3 ag inactive and SRC2 TRFRET art inactive.
For N#Cc1c(N)nc(SCC(=O)NC2CCCCC2)c(C#N)c1-c1ccc(Cl)cc1 the results were PPARg SRC-2 ag inactive, PPARg SRC1 recr 43, PPARg SRC-3 ag inactive and SRC2 TRFRET art inactive.
Screening COC(=O)C1=C(C)NC(=O)CC1c1cc2c(cc1Br)OCO2 (stereo unspecified) returned PPARg SRC-2 ag inactive, PPARg SRC1 recr inactive, SRC1 TRFRET art inactive, PPARg SRC-3 ag inactive, SRC2 TRFRET art inactive and SRC3 TRFRET art 2175.
`Cc1cc2cc(CN3C(=O)c4ccccc4C3=O)ccc2n1C` gave PPARg SRC-2 ag inactive, PPARg SRC1 recr inactive, SRC1 TRFRET art inactive, PPARg SRC-3 ag inactive, SRC2 TRFRET art inactive and SRC3 TRFRET art 2708.
CN1c2ccsc2/C(=N/Nc2ccccc2)CS1(=O)=O was read as PPARg SRC-2 ag inactive, PPARg SRC1 recr inactive, SRC1 TRFRET art inactive, PPARg SRC-3 ag inactive, SRC2 TRFRET art 2054 and SRC3 TRFRET art inactive.
`COCCN(CC(=O)NCC1CCCO1)C(=O)CCC(=O)Nc1ccccn1` (stereo unspecified) gave PPARg SRC-2 ag inactive, PPARg SRC1 recr inactive, SRC1 TRFRET art inactive, PPARg SRC-3 ag inactive, SRC2 TRFRET art inactive and SRC3 TRFRET art inactive.
For COc1cc([N+](=O)[O-])ccc1NC(=O)CSc1nccn1C the results were PPARg SRC-2 ag inactive, PPARg SRC1 recr inactive, SRC1 TRFRET art inactive, PPARg SRC-3 ag inactive, SRC2 TRFRET art inactive and SRC3 TRFRET art inactive.
`O=C(c1cc(COc2ccc(F)cc2Cl)on1)N1CCCC(OCc2cccnc2)C1` (stereo unspecified) gave PPARg SRC-2 ag 40, PPARg SRC1 recr inactive, SRC1 TRFRET art inactive, PPARg SRC-3 ag inactive, SRC2 TRFRET art 2120 and SRC3 TRFRET art inactive.
For Cc1ccc(OCCn2cc(/C=C3\C(=O)NN(c4ccccc4)C3=O)c3ccccc32)cc1 the results were PPARg SRC-2 ag inactive, PPARg SRC1 recr inactive, SRC1 TRFRET art inactive, PPARg SRC-3 ag inactive, SRC2 TRFRET art inactive and SRC3 TRFRET art inactive.
`CCCn1c(O)c(C=Nc2ccccc2)sc1=S` gave PPARg SRC-2 ag inactive, PPARg SRC1 recr inactive, SRC1 TRFRET art inactive, PPARg SRC-3 ag inactive, SRC2 TRFRET art inactive and SRC3 TRFRET art inactive.
For Cc1cccc(Nc2ccc(C(=O)N3CCOCC3)cn2)c1 the results were PPARg SRC-2 ag inactive, PPARg SRC1 recr inactive, SRC1 TRFRET art inactive, PPARg SRC-3 ag inactive, SRC2 TRFRET art 1985 and SRC3 TRFRET art inactive.
